Laboratory results published in PubChem BioAssay.
Values joined by “and” are separate entries in the source; they are usually repeats but may differ in a detail not shown here. Equal entries are not always repeated. Active and inactive are the calls of the source. Rule as the data show it, unless noted: active = parasite load remaining mostly below about 12% (no sharp cut-off); inactive = mostly above about 10%. Numbered stars: 1 amine (or outer) side, 2 acyl side, 3 side chain; on linkers, the order of the positions; unused ones are H or OH. Bridge positions count the residues as written; N and C are the ends. Square brackets hold non-standard residues; d marks the D form. Peptide text beside a SMILES is read from it. * marks the point of attachment. Heptanoyl(6-Me) = CC(C)CCCCC(=O)*; X3 = CC(C)C(CN[*:1])C(=O)[*:2]; Dab = NCC[CH](N)C(=O)O

Tests used:
[1] = P. berghei load reduction in hepatocytes – cell-based, HepG2, luciferase luminescence, HepG2 viability, primary screen (AID 624349);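 also: 100% = mean of DMSO negative control wells on the same plate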; conditions: P. berghei liver stage in HepG2, luciferase luminescence, concentration not given here; parasite load remaining: stronger effect = lower value; viability: measured here: HepG2 viability without parasites
[2] = liver-stage malaria parasite load reduction – cell-based, known kinase inhibitor set, luminescence, hepatoma host viability (AID 624392; call rule not given here;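 also: infected cells incubated roughly two days before readout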); conditions: Plasmodium liver stage in hepatoma cells, luciferase luminescence, concentration not given here; liver cell % of control: measured here: host liver cell viability; parasite % of control: stronger effect = lower value

Structure (SMILES)	parasite load remaining [1]	viability [1] [%]	liver cell % of control [2]	parasite % of control [2]
O=C(Nc1ccncc1)Nc1c(Cl)cc(Cl)cc1Cl	41.9% (inactive)	65.2	–	–
COc1cc2ncnc(Nc3cccc(O)c3)c2cc1OC	52.5% (inactive)	68.3	–	–
COc1ccc(S(=O)(=O)Nc2ccccc2CN(C)C/C=C/c2ccc(Cl)cc2)cc1	36.4% (inactive)	93.6	–	–
Cn1cnc2cc3c(Nc4cccc(Br)c4)ncnc3cc21	14.5% (inactive)	165	–	–
O=C1NC(=O)c2c1c(-c1ccccc1Cl)cc1[nH]c3ccc(O)cc3c21	32.6% (inactive)	81	–	–
Nc1c(O)cccc1C(=O)CC(N)C(=O)O (stereo not drawn)	62.4% (inactive)	73.1	–	–
O=C1C(Cl)=C(N2C(=O)CCC2=O)C(=O)c2ccccc21	34.2% (inactive)	76.3	–	–
O=C(Nc1ccc(-c2cn[nH]c2)cc1)C1COc2ccccc2O1 (stereo not drawn)	48.6% (inactive)	62.7	–	–
O=c1[nH]c(O)c2c1c1c3ccccc3nc1n1cncc21	34.3% (inactive)	93.6	–	–
CC(=O)O/N=C1\C(c2c(O)[nH]c3cc(Br)ccc23)=Nc2ccccc21	14.7% (inactive)	97.9	–	–
CC(C)n1cnc2c(NCc3ccccc3O)nc(NCCCO)nc21	37.8% (inactive)	118	–	–
NS(=O)(=O)c1ccc(N=Nc2c(O)[nH]c3ccc(Br)cc23)cc1	34% (inactive)	161	–	–
Cn1c(O)c(-c2[nH]c3ccccc3c2N=O)c2ccc(Br)cc21	27.7% (inactive)	171	–	–
CCCCc1c(-c2ccc(OC)cc2)[nH]c2nccnc12	34.8% (inactive)	106	–	–
CO[C@H]1C[C@@H]2CC[C@@H](C)[C@@](O)(O2)C(=O)C(=O)N2CCCC[C@H]2C(=O)O[C@H](C(C)C[C@H]2CC[C@@H](O)[C@H](OC)C2)CC(=O)[C@H](C)/C=C(\C)[C@@H](O)[C@@H](OC)C(=O)[C@H](C)C[C@H](C)/C=C/C=C/C=C/1C (stereo partly drawn)	45.4% (inactive)	63.2	–	–
COc1cc2ncnc(Nc3ccc(OCc4ccccc4)cc3)c2cc1OC	51.2% (inactive)	119	–	–
COc1cc2ncnc(N3CCN(C(=O)Nc4ccc(Oc5ccccc5)cc4)CC3)c2cc1OC	27.2% (inactive)	89.5	–	–
CC[C@@H](CO)Nc1nc(NCc2ccc(-c3ccccn3)cc2)c2ncn(C(C)C)c2n1	181% (inactive)	75.3	–	–
O=C1Nc2ccccc2/C1=C\c1c(Cl)[nH]c2ccccc12	35% (inactive)	118	–	–

Structure (SMILES)	parasite load remaining [1]	viability [1] [%]	liver cell % of control [2]	parasite % of control [2]
CCN(CC)C(=O)c1ccc(Nc2nc(OCC3CCCCC3)c3[nH]cnc3n2)cc1	41.1% (inactive)	89.4	–	–
Nc1nc(Nc2ccc(S(N)(=O)=O)cc2)nn1C(=S)Nc1c(F)cccc1F	8.25% (active)	93.1	–	–
COc1ccc(-c2cnc3c(-c4ccsc4)cnn3c2)cc1	16.9% (inactive)	67.4	–	–
COc1ccc2c(c1)c1c3c(c4c5ccccc5n(C)c4c1n2CC(O)CN(C)C)C(=O)NC3=O (stereo not drawn)	65.8% (inactive)	144	–	–
N#C/C(=C(/N)Sc1ccccc1N)c1cccc(C(O)c2ccncc2)c1 (stereo not drawn)	49.2% (inactive)	70	–	–
O=C1NCCc2[nH]c(-c3ccnc(-c4cnc5ccccc5c4)c3)cc21	35.3% (inactive)	77.1	–	–
CC(C)CCCCC(=O)NC(CCN)C(=O)NC(C(=O)NC(CCN)C(=O)NC1CCNC(=O)C(C(C)O)NC(=O)C(CCN)NC(=O)C(CCN)NC(=O)C(C(C)C)CNC(=O)C(CC(C)C)NC(=O)C(CCN)NC1=O)C(C)O (stereo not drawn) ({Heptanoyl(6-Me)}-[Dab]T[Dab][Dab][Dab]L[X3][Dab][Dab]T; lactam 4-C; configuration not given here)	68.1% (inactive)	75.2	–	–
CN(C)c1ccc(/C=C2/C(=O)Nc3ccccc32)cc1	34.8% (inactive)	126	–	–
CC[n+]1c(/C=C/N(C)c2ccccc2)n(-c2ccccc2)c2ccc(-c3nc4ccccc4s3)cc21	33.2% (inactive)	152	–	–
CC(C)n1cnc2c(NCc3ccccc3)nc(NCCCO)nc21	34.6% (inactive)	118	–	–
O=c1c(O)c(-c2ccc(O)c(O)c2)oc2cc(O)c(O)c(O)c12	32.1% (inactive)	88.8	–	–
CCOc1nc(NC(=O)Cc2cc(OC)ccc2OC)cc(N)c1C#N	37.8% (inactive)	72.7	–	–
O=C1NC(=NCc2cccs2)S/C1=C\c1ccc2ncccc2c1	27.7% (inactive)	96.3	–	–
NC(=O)Nc1cc(-c2ccccc2)sc1C(N)=O	74.4% (inactive)	163	–	–
CCCCc1c(-c2ccc(O)cc2)[nH]c2nccnc12	46.4% (inactive)	112	–	–
O=C(Nc1cccc(Nc2cc(Nc3cccc(C(F)(F)F)c3)ncn2)c1)C1CC1	48.9% (inactive)	163	–	–
NCCNc1ncc(C(N)=O)c(Nc2cccc(C(F)(F)F)c2)n1	37.1% (inactive)	76.9	–	–
CCOc1cc2ncnc(Nc3cccc(Br)c3)c2cc1OCC	50.2% (inactive)	132	–	–
NCCCn1cc(C2=C(c3c[nH]c4ccccc34)C(=O)NC2=O)c2ccccc21	53.3% (inactive)	148	–	–

Structure (SMILES)	parasite load remaining [1]	viability [1] [%]	liver cell % of control [2]	parasite % of control [2]
CNc1cc2c(Nc3cccc(Br)c3)ncnc2cn1	49.2% (inactive)	157	–	–
Cc1ncc2ccccc2c1C#N	44.1% (inactive)	86.2	–	–
Cc1cncc2cccc(S(=O)(=O)N3CCCN(C(=O)CN)C[C@H]3C)c12	43.2% (inactive)	68.1	–	–
COC1[C@@H](OC)C[C@H](C)[C@@H](OC)C2=CC(=O)C=C(NC(=O)/C(C)=C/C=C\C(OC)[C@@H](OC(N)=O)/C(C)=C/[C@@H]1C)C2=O (stereo partly drawn)	25.3% (inactive)	84.1	–	–
CCN1CCN(Cc2ccc(NC(=O)c3cc(NC(=O)c4ccno4)cc(OC)c3)cc2C(F)(F)F)CC1	–	–	99.7%	75.7% (inactive)
C=CC(=O)Nc1ccc(Nc2nc(NC3CCC(N(C)C)CC3)nc3c2ncn3C(C)C)cc1 (stereo not drawn)	–	–	57.1%	6.69% (inactive)
O=C(Nc1ccc(-c2csc(Nc3ccc(Cl)cc3)n2)cc1)c1ccccc1	–	–	103%	110% (inactive)
Cc1cc(Nc2nc(-c3ccccc3)nc3ccccc23)n[nH]1	33.3% (inactive)	117	–	–
CCN1CCN(Cc2ccc(NC(=O)c3cc(NC(=O)c4cc(-c5ccc(OC)cc5)n[nH]4)cc(OC)c3)cc2C(F)(F)F)CC1	–	–	90.4%	132% (inactive)
Cc1c[nH]c(C=C2C(=O)Nc3ccccc32)c1CCC(=O)O	–	–	85.5% and 92.1% and 99.1%	58.7% (inactive) and 47.8% (inactive) and 49.4% (inactive)
Nc1cnc(CNc2ccccc2Cl)cn1	–	–	100%	136% (inactive)
Cn1sc(=O)n(Cc2ccccc2)c1=O	33% (inactive)	94.4	–	–
Cn1cc(/C=C2\C(=O)Nc3ccc(S(N)(=O)=O)cc32)c2ccccc21	59.7% (inactive)	106	–	–
NC(=O)Nc1sc(-c2ccccc2)cc1C(N)=O	55.2% (inactive)	90.8	111%	316% (inactive)
CCOC(=O)c1c(C)[nH]c(/C=C2\C(=O)Nc3ccccc32)c1C	39.2% (inactive)	69.8	–	–
CCN1CCN(Cc2ccc(NC(=O)c3ccc(C)c(NC(=O)c4cc(-c5ccc(Br)cc5)n[nH]4)c3)cc2C(F)(F)F)CC1	–	–	90.4%	208% (inactive)
CC(C)CC(CO)Nc1nc(Nc2cccc(Cl)c2)c2ncn(C(C)C)c2n1 (stereo not drawn)	–	–	102%	148% (inactive)
Nc1cc(Nc2ccc(S(N)(=O)=O)cc2)ncn1	48.4% (inactive)	133	97.7%	145% (inactive)
Cn1cc(C=C2C(=O)Nc3cccnc32)c2ccccc21	–	–	314% and 107% and 104%	4.91% (inactive) and 51.8% (inactive) and 41.5% (inactive)
